{"source": "PubChem BioAssay (EPA / NIEHS)", "key": {"[1]": {"target": "human Ephrin type-A Receptor 2 (EphA2), EPHA2 (gene 1969) (UniProt P29317)", "assay": "NVS_ENZ_hEphA2: NovaScreen (NVS) Enzymatic Assay for human Ephrin type-A Receptor 2 (EphA2) (AID 2283155)", "outline": "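Enzyme activity of recombinant EphA2 read by fluorescence after mobility-shift separation, 1 h after dosing. Chemicals first tested at 25 uM (duplicate); those passing threshold run as concentration series, top 50 uM, single replicate, relative to DMSO.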"}, "[2]": {"target": "Protein deacetylase HDAC6 (Homo sapiens) (UniProt Q9UBN7)", "sequence (Q9UBN7 whole entry, looked up)": "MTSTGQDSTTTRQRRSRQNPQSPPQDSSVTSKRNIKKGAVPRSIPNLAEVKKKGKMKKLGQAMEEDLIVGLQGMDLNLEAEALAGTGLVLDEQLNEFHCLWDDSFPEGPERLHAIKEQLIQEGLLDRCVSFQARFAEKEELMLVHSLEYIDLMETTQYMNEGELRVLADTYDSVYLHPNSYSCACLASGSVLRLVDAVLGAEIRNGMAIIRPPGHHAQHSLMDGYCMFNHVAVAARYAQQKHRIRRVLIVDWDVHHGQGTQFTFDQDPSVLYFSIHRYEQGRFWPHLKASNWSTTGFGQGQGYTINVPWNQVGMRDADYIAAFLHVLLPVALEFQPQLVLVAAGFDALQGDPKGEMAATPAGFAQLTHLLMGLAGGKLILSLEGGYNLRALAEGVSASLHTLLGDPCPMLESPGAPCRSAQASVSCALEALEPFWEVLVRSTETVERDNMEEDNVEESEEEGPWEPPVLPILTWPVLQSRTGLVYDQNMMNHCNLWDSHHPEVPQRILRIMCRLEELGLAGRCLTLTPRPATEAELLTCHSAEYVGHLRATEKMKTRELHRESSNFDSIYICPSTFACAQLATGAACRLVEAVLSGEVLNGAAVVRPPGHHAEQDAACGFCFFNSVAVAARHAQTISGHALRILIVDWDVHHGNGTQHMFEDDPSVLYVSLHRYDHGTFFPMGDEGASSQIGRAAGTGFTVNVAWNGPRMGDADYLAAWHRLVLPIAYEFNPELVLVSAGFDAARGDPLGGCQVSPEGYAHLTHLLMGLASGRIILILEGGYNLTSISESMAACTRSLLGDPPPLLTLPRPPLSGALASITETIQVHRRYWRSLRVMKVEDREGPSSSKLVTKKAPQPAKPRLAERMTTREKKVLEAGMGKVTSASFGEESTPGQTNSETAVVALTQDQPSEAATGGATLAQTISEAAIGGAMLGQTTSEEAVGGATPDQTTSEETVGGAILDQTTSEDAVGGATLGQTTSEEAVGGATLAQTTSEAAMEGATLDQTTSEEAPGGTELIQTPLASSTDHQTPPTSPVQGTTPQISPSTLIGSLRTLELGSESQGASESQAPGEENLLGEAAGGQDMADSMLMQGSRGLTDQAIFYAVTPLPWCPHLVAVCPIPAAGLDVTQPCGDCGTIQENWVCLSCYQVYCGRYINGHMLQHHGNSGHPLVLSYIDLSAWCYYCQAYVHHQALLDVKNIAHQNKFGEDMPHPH", "assay": "NVS_ENZ_hHDAC6: NovaScreen (NVS) Enzymatic Assay for human Histone Deacetylase 6 (HDAC6) (AID 2283164)", "outline": "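Concentration-response runs up to 50 uM followed a duplicate 25 uM single-point screen. Deacetylase activity of recombinant human HDAC6 read by fluorescence after 1 h, with mobility-shift separation of substrate and product; DMSO as baseline.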"}, "[3]": {"target": "human IkappaB Kinase alpha (IKKa), CHUK (gene 1147) (UniProt O15111)", "assay": "NVS_ENZ_hIKKa: NovaScreen (NVS) Enzymatic Assay for human IkappaB Kinase alpha (IKKa) (AID 2283167)", "outline": "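Compounds first run in duplicate at 25 uM, those meeting threshold (e.g. 30% inhibition) retested to maximum 50 uM. Enzyme activity of recombinant IKKa measured by fluorescence with electrophoretic mobility shift separation, 1 hour post-dosing, DMSO baseline.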"}, "[4]": {"target": "human Protein Tyrosine Phosphatase Non-receptor Type 2 (PTPN2), PTPN2 (gene 5771) (UniProt P17706)", "sequence (P17706 whole entry, looked up)": "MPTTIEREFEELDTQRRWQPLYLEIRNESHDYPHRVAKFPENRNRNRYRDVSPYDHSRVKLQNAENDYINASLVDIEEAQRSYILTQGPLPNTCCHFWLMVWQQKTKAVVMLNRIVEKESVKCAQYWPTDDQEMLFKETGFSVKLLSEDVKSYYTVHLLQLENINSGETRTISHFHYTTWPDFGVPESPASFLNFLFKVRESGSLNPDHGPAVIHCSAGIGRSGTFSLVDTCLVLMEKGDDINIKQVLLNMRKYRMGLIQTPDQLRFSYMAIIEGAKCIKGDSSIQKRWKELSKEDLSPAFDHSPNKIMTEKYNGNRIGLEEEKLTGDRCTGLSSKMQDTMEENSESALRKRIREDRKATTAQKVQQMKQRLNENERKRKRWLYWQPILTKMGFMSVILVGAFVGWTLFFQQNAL", "assay": "NVS_ENZ_hPTPN2: NovaScreen (NVS) Enzymatic Assay for human Protein Tyrosine Phosphatase Non-receptor Type 2 (PTPN2) (AID 2283207)", "outline": "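Activity measured as fluorescence after mobility-shift separation of substrate and product, 1 h after compound. Duplicate single-point 25 uM primary testing, concentration series for actives; inhibition scored as signal loss relative to DMSO baseline.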"}, "[5]": {"target": "human Mitogen-Activated Protein Kinase 1 (MAPK 1), MAPK1 (gene 5594) (UniProt P28482)", "sequence (P28482 whole entry, looked up)": "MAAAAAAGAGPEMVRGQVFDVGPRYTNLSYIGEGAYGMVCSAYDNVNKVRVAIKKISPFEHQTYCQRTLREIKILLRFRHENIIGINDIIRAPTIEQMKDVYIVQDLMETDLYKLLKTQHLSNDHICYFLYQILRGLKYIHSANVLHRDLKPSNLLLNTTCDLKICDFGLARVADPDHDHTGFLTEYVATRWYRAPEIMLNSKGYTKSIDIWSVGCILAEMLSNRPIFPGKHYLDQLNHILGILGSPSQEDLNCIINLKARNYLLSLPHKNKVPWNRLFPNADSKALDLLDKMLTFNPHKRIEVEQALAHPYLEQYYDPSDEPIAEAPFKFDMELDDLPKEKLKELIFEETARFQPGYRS", "assay": "NVS_ENZ_hMAPK1: NovaScreen (NVS) Enzymatic Assay for human Mitogen-Activated Protein Kinase 1 (MAPK 1) (AID 2283175)", "outline": "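Cell-free recombinant human MAPK1 enzymatic assay, fluorescence/electrophoretic mobility shift read at 1 h; loss of signal vs DMSO. Primary screen in duplicate at 25 uM; actives (e.g. ≥30% inhibition) run as concentration-response up to 50 uM.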"}, "[6]": {"target": "Norway rat Vesicular Monoamine Transporter (VMAT2), neurotransmitter transporter, Slc18a2 (gene 25549) (UniProt Q01827)", "assay": "NVS_TR_rVMAT2: NovaScreen (NVS) Transporter Assay for Norway rat Vesicular Monoamine Transporter (VMAT2), neurotransmitter transporter (AID 2283376);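 note: actives lower the bound radioligand signal below the DMSO level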", "outline": "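Using rat forebrain membranes, specific radioligand binding to VMAT2 was measured by filtration and scintillation counting after 1 hour. Chemicals screened at 25 uM in duplicate, actives retested in concentration series, DMSO baseline.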"}, "[7]": {"target": "rat Acetylcholinesterase (AChE), Ache (gene 83817) (UniProt P37136)", "sequence (P37136 whole entry, looked up)": "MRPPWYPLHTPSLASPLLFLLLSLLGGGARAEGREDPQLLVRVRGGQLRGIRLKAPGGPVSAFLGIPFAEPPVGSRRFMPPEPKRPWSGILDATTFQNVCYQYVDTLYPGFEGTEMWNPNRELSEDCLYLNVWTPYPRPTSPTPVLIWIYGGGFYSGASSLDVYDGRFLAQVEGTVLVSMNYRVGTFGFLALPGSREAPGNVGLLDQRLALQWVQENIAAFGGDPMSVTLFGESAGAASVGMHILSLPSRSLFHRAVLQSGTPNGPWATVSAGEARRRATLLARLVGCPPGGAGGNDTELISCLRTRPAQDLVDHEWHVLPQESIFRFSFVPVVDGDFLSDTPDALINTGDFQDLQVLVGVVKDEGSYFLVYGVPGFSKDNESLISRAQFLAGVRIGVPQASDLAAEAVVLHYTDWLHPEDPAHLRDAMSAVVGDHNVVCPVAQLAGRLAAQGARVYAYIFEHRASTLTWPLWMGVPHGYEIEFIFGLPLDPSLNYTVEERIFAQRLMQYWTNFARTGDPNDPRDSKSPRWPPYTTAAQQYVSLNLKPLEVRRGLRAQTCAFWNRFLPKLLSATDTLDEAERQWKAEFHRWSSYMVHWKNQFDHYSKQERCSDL", "assay": "NVS_ENZ_rAChE: NovaScreen (NVS) Enzymatic Assay for rat Acetylcholinesterase (AChE) (AID 2283233)", "outline": "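Compounds first screened at 25 uM in duplicate, then those passing threshold tested in concentration series up to 50 uM, against AChE from rat brain membranes. Enzyme activity read by absorbance at 0.33 h; inhibition scored versus DMSO.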"}, "[8]": {"target": "rat Monoamine Oxidase, MAO-B, Peripheral (MAOBP), Maob (gene 25750) (UniProt P19643)", "sequence (P19643 whole entry, looked up)": "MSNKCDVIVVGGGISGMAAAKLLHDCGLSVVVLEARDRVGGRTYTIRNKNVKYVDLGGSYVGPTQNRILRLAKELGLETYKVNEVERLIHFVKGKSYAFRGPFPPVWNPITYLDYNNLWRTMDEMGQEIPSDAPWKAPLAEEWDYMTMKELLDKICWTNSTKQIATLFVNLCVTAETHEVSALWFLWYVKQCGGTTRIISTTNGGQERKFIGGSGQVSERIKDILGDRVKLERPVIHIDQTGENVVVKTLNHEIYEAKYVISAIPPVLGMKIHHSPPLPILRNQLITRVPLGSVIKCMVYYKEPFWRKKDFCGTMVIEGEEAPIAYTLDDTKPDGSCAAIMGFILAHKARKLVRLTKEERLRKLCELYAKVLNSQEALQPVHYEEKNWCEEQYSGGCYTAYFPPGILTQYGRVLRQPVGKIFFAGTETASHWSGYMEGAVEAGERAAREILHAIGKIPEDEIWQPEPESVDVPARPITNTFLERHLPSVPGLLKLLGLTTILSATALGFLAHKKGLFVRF", "assay": "NVS_ENZ_rMAOBP: NovaScreen (NVS) Enzymatic Assay for rat Monoamine Oxidase, MAO-B, Peripheral (MAOBP) (AID 2283242)"}, "[9]": {"test_system": "rat Monoamine Oxidase, MAO-A, Peripheral (MAOAP), gene 29253", "assay": "NVS_ENZ_rMAOAP: NovaScreen (NVS) Enzymatic Assay for rat Monoamine Oxidase, MAO-A, Peripheral (MAOAP) (AID 2283237)", "outline": "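Scintillation counting tracked MAO-A activity in a cell-free rat liver mitochondrial membrane prep, read 1.17 hours after compound addition. Single-point duplicate testing at 25 uM preceded concentration-response follow-up; activity was fitted relative to DMSO.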"}, "[10]": {"test_system": "rat Monoamine Oxidase, MAO-A, Central (MAOAC), gene 29253", "assay": "NVS_ENZ_rMAOAC: NovaScreen (NVS) Enzymatic Assay for rat Monoamine Oxidase, MAO-A, Central (MAOAC) (AID 2283243);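 note: potency refers to inhibition seen as signal drop below DMSO baseline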", "outline": "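Enzyme from rat brain, cell-free radiodetection format. Counts taken at 1.5 h; activity fitted against DMSO baseline, loss of signal marking inhibition. Confirmatory concentration series followed the 25 uM duplicate screen.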"}, "[11]": {"target": "rat Corticotropin Releasing Factor Receptor (CRF), Crhr1 (gene 58959) (UniProt P35353)", "sequence (P35353 whole entry, looked up)": "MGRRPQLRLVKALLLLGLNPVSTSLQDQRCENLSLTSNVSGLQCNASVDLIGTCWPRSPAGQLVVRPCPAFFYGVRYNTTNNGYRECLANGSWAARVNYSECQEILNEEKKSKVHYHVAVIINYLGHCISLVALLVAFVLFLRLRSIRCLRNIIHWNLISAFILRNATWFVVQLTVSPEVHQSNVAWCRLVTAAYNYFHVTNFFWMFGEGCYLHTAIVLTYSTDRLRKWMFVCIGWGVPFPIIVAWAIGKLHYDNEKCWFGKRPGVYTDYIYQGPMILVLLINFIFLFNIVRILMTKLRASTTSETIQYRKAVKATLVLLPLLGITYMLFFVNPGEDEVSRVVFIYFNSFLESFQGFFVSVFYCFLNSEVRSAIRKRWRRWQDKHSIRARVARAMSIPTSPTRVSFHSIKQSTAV", "assay": "NVS_GPCR_rCRF: NovaScreen (NVS) G Protein-Coupled Receptor Assay for rat Corticotropin Releasing Factor Receptor (CRF) (AID 2283300)", "outline": "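Single-concentration (25 uM, duplicate) radioligand binding on rat cortical membrane preparations, counted by scintillation after 2 h. Activity scored as signal loss relative to DMSO negative control.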"}, "[12]": {"target": "rat Neurotensin Receptor (NTS), Ntsr1 (gene 366274) (UniProt P20789)", "sequence (P20789 whole entry, looked up)": "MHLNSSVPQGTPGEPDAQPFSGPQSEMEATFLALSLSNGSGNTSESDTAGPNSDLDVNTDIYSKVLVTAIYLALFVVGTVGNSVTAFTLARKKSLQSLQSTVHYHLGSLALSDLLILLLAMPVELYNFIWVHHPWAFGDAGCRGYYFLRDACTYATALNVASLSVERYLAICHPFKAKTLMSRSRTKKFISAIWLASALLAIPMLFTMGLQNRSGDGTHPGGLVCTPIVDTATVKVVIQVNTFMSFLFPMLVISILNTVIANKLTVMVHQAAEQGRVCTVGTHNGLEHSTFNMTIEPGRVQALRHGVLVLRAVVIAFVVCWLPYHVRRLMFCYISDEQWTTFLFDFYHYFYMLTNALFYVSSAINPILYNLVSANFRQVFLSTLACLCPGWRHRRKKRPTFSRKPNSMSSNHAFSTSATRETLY", "assay": "NVS_GPCR_rNTS: NovaScreen (NVS) G Protein-Coupled Receptor Assay for rat Neurotensin Receptor (NTS) (AID 2283308)", "outline": "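Single-point duplicates at 25 uM, then concentration series to 50 uM max for hits, measured radioligand displacement on rat forebrain membrane preparations. Bound label counted by filtration scintillation at 1 h; signal loss relative to DMSO fitted.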"}, "[13]": {"target": "human Neonicotinoid receptor (NNR), CHRNA2 (gene 1135) (UniProt Q15822)", "sequence (Q15822 whole entry, looked up)": "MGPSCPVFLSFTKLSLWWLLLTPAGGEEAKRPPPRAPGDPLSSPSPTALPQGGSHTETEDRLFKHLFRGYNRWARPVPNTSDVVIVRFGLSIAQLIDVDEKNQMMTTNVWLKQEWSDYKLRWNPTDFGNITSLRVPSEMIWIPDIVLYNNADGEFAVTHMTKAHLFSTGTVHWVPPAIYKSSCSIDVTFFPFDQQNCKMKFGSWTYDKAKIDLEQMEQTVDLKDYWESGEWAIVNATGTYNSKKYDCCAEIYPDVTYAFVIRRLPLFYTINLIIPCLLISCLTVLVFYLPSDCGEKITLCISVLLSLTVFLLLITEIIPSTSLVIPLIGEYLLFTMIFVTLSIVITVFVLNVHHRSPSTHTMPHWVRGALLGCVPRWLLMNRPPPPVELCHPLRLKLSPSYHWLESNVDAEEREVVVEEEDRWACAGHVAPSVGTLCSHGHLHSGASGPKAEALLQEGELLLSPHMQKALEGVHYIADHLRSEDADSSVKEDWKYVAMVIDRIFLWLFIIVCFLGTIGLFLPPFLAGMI", "assay": "NVS_LGIC_hNNR_NBungSens: NovaScreen (NVS) Ligand-Gated Ion Channel Assay for human Neonicotinoid receptor (NNR) (AID 2283313)", "outline": "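Compounds first screened in duplicate at 25 uM, then actives re-tested in single-replicate dose series up to 50 uM. Binding measured as displacement of specific radioligand from neuroblastoma membrane receptors after 2 h, scintillation read on filters.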"}, "[14]": {"target": "bovine Gamma-Aminobutyric Acid Type A Receptor BDZ, alpha 1 site (GABARa1), GABRA1 (gene 780973) (UniProt P08219)", "sequence (P08219 whole entry, looked up)": "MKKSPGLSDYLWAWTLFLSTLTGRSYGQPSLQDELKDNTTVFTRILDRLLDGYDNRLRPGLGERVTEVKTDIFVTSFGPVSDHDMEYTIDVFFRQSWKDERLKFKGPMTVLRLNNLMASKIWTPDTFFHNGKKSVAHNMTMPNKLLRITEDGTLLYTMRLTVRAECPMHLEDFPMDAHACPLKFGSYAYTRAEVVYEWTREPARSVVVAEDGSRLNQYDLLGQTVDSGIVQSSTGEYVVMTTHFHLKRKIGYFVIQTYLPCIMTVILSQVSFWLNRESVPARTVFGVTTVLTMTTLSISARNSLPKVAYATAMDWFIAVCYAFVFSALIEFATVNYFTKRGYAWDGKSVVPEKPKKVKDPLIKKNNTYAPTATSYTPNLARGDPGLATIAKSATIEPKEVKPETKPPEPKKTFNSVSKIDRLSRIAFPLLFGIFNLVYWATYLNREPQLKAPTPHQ", "assay": "NVS_LGIC_bGABARa1: NovaScreen (NVS) Ligand-Gated Ion Channel Assay for bovine Gamma-Aminobutyric Acid Type A Receptor BDZ, alpha 1 site (GABARa1) (AID 2283321)", "outline": "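Bovine cortex membrane preparation, benzodiazepine site on GABA-A alpha1; specific radioligand displacement read after 0.75 h by filtration and scintillation. Screen at 25 uM, then singleton titrations up to 50 uM; DMSO baseline.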"}, "[15]": {"target": "Bile acid receptor (Homo sapiens) (UniProt Q96RI1)", "assay": "NVS_NR_hFXR_Agonist: NovaScreen (NVS) Nuclear Receptor Binding Assay for human Farnesoid X Receptor Agonism (FXR) (AID 2283347)", "outline": "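Agonist-mode FXR assay read by time-resolved FRET 1 h after compound addition, using isolated human receptor protein without cells. Duplicate 25 uM single-point primary screen, concentration series for confirmed actives; DMSO as baseline.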"}}, "note": "Inconclusive results are not listed. Calls of active or inactive are those of the source. Rule for the calls: active = hit-call score of the fitted dose curve at least 0.9, where 1 is the maximum; inconclusive = response in the unintended direction; inactive = score below 0.9.", "data": [{"molecule": "CC(=O)c1ccccc1", "values": [{"measurement": "outcome", "setting": "[1]", "value": "inactive"}]}, {"molecule": "CCCCCCCCCCCCc1ccccc1", "values": [{"measurement": "outcome", "setting": "[2]", "value": "inactive"}]}, {"molecule": "CCCC(CCC)C(=O)O", "values": [{"measurement": "outcome", "setting": "[2]", "value": "inactive"}, {"measurement": "outcome", "setting": "[3]", "value": "inactive"}, {"measurement": "outcome", "setting": "[4]", "value": "inactive"}]}, {"molecule": "C[Si]1(C)O[Si](C)(C)O[Si](C)(C)O[Si](C)(C)O1", "values": [{"measurement": "outcome", "setting": "[5]", "value": "inactive"}, {"measurement": "outcome", "setting": "[6]", "value": "inactive"}]}, {"molecule": "c1ccc(Nc2ccccc2)cc1", "values": [{"measurement": "outcome", "setting": "[4]", "value": "inactive"}]}, {"molecule": "Cc1nccn1-c1ccc(Sc2cccc(C3(C(N)=O)CCOCC3)c2)cc1", "values": [{"measurement": "outcome", "setting": "[7]", "value": "inactive"}, {"measurement": "outcome", "setting": "[8]", "value": "inactive"}]}, {"molecule": "O=[N+]([O-])c1ccc(O)cc1", "values": [{"measurement": "AC50", "setting": "[9]", "value": "19.2 µM (active)"}, {"measurement": "AC50", "setting": "[8]", "value": "39.1 µM (active)"}, {"measurement": "AC50", "setting": "[10]", "value": "16.6 µM (active)"}]}, {"molecule": "NCC1(Cc2noc(=O)[nH]2)CCCCC1", "values": [{"measurement": "outcome", "setting": "[9]", "value": "inactive"}]}, {"molecule": "CCC(O)=C1C(=O)CC(C(=O)O)CC1=O", "note": "(configuration not stated)", "values": [{"measurement": "outcome", "setting": "[11]", "value": "inactive"}]}, {"molecule": "Cc1oc(-c2ccccc2)nc1CCOc1cccc2c1ccn2CCC(=O)O", "values": [{"measurement": "outcome", "setting": "[11]", "value": "inactive"}]}, {"molecule": "COc1cc(S(=O)(=O)O)c(C)cc1N=Nc1c(O)ccc2cc(S(=O)(=O)O)ccc12", "values": [{"measurement": "AC50", "setting": "[12]", "value": "16.8 µM (active)"}, {"measurement": "AC50", "setting": "[13]", "value": "16.7 µM (active)"}]}, {"molecule": "O=S(=O)(O)c1ccc(N=Nc2c(O)ccc3cc(S(=O)(=O)O)ccc23)cc1", "values": [{"measurement": "outcome", "setting": "[12]", "value": "inactive"}]}, {"molecule": "C/C=C/C=C/C(=O)O", "values": [{"measurement": "AC50", "setting": "[14]", "value": "20.9 µM (active)"}]}, {"molecule": "Cc1[nH]nc2c1N=C(c1ccccc1Cl)c1cc([N+](=O)[O-])ccc1N2", "values": [{"measurement": "AC50", "setting": "[14]", "value": "2.29 µM (active)"}]}, {"molecule": "c1ccc(C[n+]2cccc3ccccc32)cc1", "values": [{"measurement": "outcome", "setting": "[15]", "value": "inactive"}]}]}
